# Laboratory results taken from PubChem BioAssay (NCI).
# The panel holds about 79,000 compounds, 15% with a hit somewhere; the sample as a whole holds those more often. A number with no mark means an inactive call. Active and inactive are the calls of the source. No stated cut-off is given here; in the data, active means growth inhibition above about 70%; inactive means the rest.
# Columns and labels:
# [1] = NCI Yeast Anticancer Drug Screen. Data for the rad52 strain (AID 147);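 further: 0% = growth of vehicle-treated control cultures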; settings: S. cerevisiae rad52 mutant growth inhibition, hits give high values
# Summary of the method: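 The repair-mutant yeast strain was incubated with compounds, then growth was read and inhibition derived relative to vehicle.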
# [2] = NCI Yeast Anticancer Drug Screen. Data for the wt1 strain (AID 149);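 further: 0% = growth of vehicle-treated wt1 cultures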; settings: S. cerevisiae wt1 strain (SPY 50644) growth inhibition, hits give high values
# Summary of the method: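 wt1 strain grown with compound or vehicle; inhibition taken from the growth difference.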
# [3] = NCI Yeast Anticancer Drug Screen. Data for the rad50EPP+ strain (AID 151);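 further: 0% = growth of vehicle-treated control cultures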; settings: S. cerevisiae rad50 mutant strain, hits give high values
# Summary of the method: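 Vehicle-normalised growth inhibition; rad50EPP+ yeast strain, altered in DNA damage repair, compound-treated.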
# [4] = NCI Yeast Anticancer Drug Screen. Data for the rad50 strain (AID 155);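 further: 0% = growth of vehicle-only cultures of the same strain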; settings: S. cerevisiae rad50 strain growth inhibition, hits give high values
# Summary of the method: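 DNA repair mutant yeast, compound exposure, growth read-out; inhibition is taken relative to vehicle.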
# [5] = NCI Yeast Anticancer Drug Screen. Data for the mec2-1 strain (AID 157); settings: S. cerevisiae mec2-1 strain, hits give high values
# Summary of the method: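 Mutant yeast (mec2-1) grown with compound; growth inhibition relative to vehicle control reported.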
# [6] = NCI Yeast Anticancer Drug Screen. Data for the rad14 strain (AID 159);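 further: 0% = growth of vehicle-treated control cultures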; settings: S. cerevisiae rad14 strain growth inhibition, hits give high values
# Summary of the method: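 DNA repair-defective yeast, compound-exposed; % growth inhibition derived by comparison with vehicle-treated controls.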
# [7] = NCI Yeast Anticancer Drug Screen. Data for the sgs1 mgt1 strain (AID 161);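 further: 0% = growth of cultures given vehicle only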; settings: S. cerevisiae sgs1 mgt1 strain, hits give high values
# Summary of the method: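 Growth of a repair-deficient yeast mutant was monitored after compound treatment and expressed as inhibition relative to vehicle-treated cultures.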
# [8] = NCI Yeast Anticancer Drug Screen. Data for the CLN2oe strain (AID 163);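 further: 0% = growth of vehicle-only control cultures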; settings: S. cerevisiae CLN2oe strain, hits give high values
# Summary of the method: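 Compounds are applied to yeast harbouring a defined cell-cycle control change; reduced growth compared with vehicle-treated controls gives the value.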
# [9] = NCI Yeast Anticancer Drug Screen. Data for the cln2 rad14 strain (AID 165);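 further: 0% = growth equal to vehicle treated cultures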; settings: S. cerevisiae cln2 rad14 strain, hits give high values
# Summary of the method: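 Readout is yeast growth inhibition versus vehicle-treated controls, using a strain with cln2 and rad14 alterations exposed to compound.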
# [10] = NCI Yeast Anticancer Drug Screen. Data for the bub3 strain (AID 167); settings: S. cerevisiae bub3 mutant strain, hits give high values
# Summary of the method: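 In this screen, a yeast mutant lacking normal mitotic checkpoint function is challenged with compound. Relative growth versus vehicle gives the inhibition value.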
# [11] = NCI Yeast Anticancer Drug Screen. Data for the wt2 strain (AID 169);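 further: 0% = growth of vehicle-treated yeast cultures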; settings: S. cerevisiae wt2 strain growth inhibition, hits give high values
# Summary of the method: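 Against vehicle-treated controls, the growth of yeast exposed to each compound was compared, and the inhibition was recorded.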
# [12] = NCI Yeast Anticancer Drug Screen. Data for the mlh1 strain (AID 171);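 further: 0% = growth of vehicle-treated control cultures of the same strain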; settings: S. cerevisiae mlh1 strain growth inhibition, hits give high values
# Summary of the method: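 Measured: yeast growth. Reference: vehicle-treated controls. Organism: strain with a defined alteration affecting DNA damage repair or cell cycle control, treated with compound.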
# [13] = NCI Yeast Anticancer Drug Screen. Data for the sgs1 strain (AID 173);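 further: 0% = growth of vehicle-only control cultures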; settings: S. cerevisiae sgs1 mutant, hits give high values
# Summary of the method: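 Each compound was added to cultures of the altered yeast strain. Growth was recorded, and inhibition was derived by comparison with vehicle controls.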
# [14] = NCI Yeast Anticancer Drug Screen. Data for the mlh1 rad18 strain (AID 175); settings: S. cerevisiae mlh1 rad18 strain growth inhibition, hits give high values
# Summary of the method: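 Genetically defined yeast (DNA repair-deficient) exposed to compounds; growth inhibition determined relative to vehicle.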
# [15] = NCI Yeast Anticancer Drug Screen. Data for the rad18 strain (AID 177); settings: S. cerevisiae rad18 mutant growth inhibition, hits give high values
# Summary of the method: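 Vehicle-treated cultures served as the baseline for scoring compound-induced growth inhibition in DNA-repair-mutant yeast.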
# [16] = at 5.0 µM (retest, dose inferred, filed as 0.5)
# [17] = at 50.0 µM (retest, dose inferred, filed as 5.0)
smiles,measurement,setting,value
OB(O)c1ccccc1C#Cc1ccccc1B(O)O,growth inhibition,[1]; at 1.2 µM,2%
same,growth inhibition,[1]; at 3.7 µM,7%
same,growth inhibition,[1]; at 11.0 µM,24%
same,growth inhibition,[1]; at 33.0 µM,59%
same,growth inhibition,[1]; at 100.0 µM,95% (active)
same,growth inhibition,[2]; at 1.2 µM,-2%
same,growth inhibition,[2]; at 3.7 µM,0%
same,growth inhibition,[2]; at 11.0 µM,6%
same,growth inhibition,[2]; at 33.0 µM,18%
same,growth inhibition,[2]; at 100.0 µM,59%
same,growth inhibition,[3]; at 1.2 µM,0%
same,growth inhibition,[3]; at 3.7 µM,6%
same,growth inhibition,[3]; at 11.0 µM,36%
same,growth inhibition,[3]; at 33.0 µM,69%
same,growth inhibition,[3]; at 100.0 µM,85% (active)
same,growth inhibition,[4]; at 1.2 µM,7%
same,growth inhibition,[4]; at 3.7 µM,17%
same,growth inhibition,[4]; [16],12%
same,growth inhibition,[4]; at 11.0 µM,47%
same,growth inhibition,[4]; at 33.0 µM,84% (active)
same,growth inhibition,[4]; [17],79% (active)
same,growth inhibition,[4]; at 50.0 µM,61.5%
same,growth inhibition,[4]; at 100.0 µM,96% (active)
same,growth inhibition,[5]; at 1.2 µM,-6%
same,growth inhibition,[5]; at 3.7 µM,1%
same,growth inhibition,[5]; [16],5%
same,growth inhibition,[5]; at 11.0 µM,13%
same,growth inhibition,[5]; at 33.0 µM,43%
same,growth inhibition,[5]; [17],50%
same,growth inhibition,[5]; at 50.0 µM,50%
same,growth inhibition,[5]; at 100.0 µM,87% (active)
same,growth inhibition,[6]; at 1.2 µM,-1%
same,growth inhibition,[6]; at 3.7 µM,3%
same,growth inhibition,[6]; at 11.0 µM,14%
same,growth inhibition,[6]; at 33.0 µM,41%
same,growth inhibition,[6]; at 100.0 µM,97% (active)
same,growth inhibition,[7]; [16],4%
same,growth inhibition,[7]; [17],44%
same,growth inhibition,[7]; at 50.0 µM,64.2%
same,growth inhibition,[8]; at 1.2 µM,-2%
same,growth inhibition,[8]; at 3.7 µM,1%
same,growth inhibition,[8]; at 11.0 µM,13%
same,growth inhibition,[8]; at 33.0 µM,38%
same,growth inhibition,[8]; at 100.0 µM,86% (active)
same,growth inhibition,[9]; [16],9%
same,growth inhibition,[9]; [17],39%
same,growth inhibition,[9]; at 50.0 µM,70.3% (active)
same,growth inhibition,[10]; at 1.2 µM,-7%
same,growth inhibition,[10]; at 3.7 µM,-8%
same,growth inhibition,[10]; [16],-1%
same,growth inhibition,[10]; at 11.0 µM,-8%
same,growth inhibition,[10]; at 33.0 µM,8%
same,growth inhibition,[10]; [17],20%
same,growth inhibition,[10]; at 50.0 µM,58%
same,growth inhibition,[10]; at 100.0 µM,79% (active)
same,growth inhibition,[11]; at 1.2 µM,-1%
same,growth inhibition,[11]; at 3.7 µM,-3%
same,growth inhibition,[11]; at 11.0 µM,3%
same,growth inhibition,[11]; at 33.0 µM,18%
same,growth inhibition,[11]; at 100.0 µM,93% (active)
same,growth inhibition,[12]; at 1.2 µM,1%
same,growth inhibition,[12]; at 3.7 µM,1%
same,growth inhibition,[12]; at 11.0 µM,12%
same,growth inhibition,[12]; at 33.0 µM,27%
same,growth inhibition,[12]; at 100.0 µM,94% (active)
same,growth inhibition,[13]; at 1.2 µM,-1%
same,growth inhibition,[13]; at 3.7 µM,4%
same,growth inhibition,[13]; at 11.0 µM,17%
same,growth inhibition,[13]; at 33.0 µM,35%
same,growth inhibition,[13]; at 100.0 µM,91% (active)
same,growth inhibition,[14]; [16],20%
same,growth inhibition,[14]; [17],79% (active)
same,growth inhibition,[14]; at 50.0 µM,68.2%
same,growth inhibition,[15]; at 1.2 µM,-4%
same,growth inhibition,[15]; at 3.7 µM,0%
same,growth inhibition,[15]; at 11.0 µM,8%
same,growth inhibition,[15]; at 33.0 µM,40%
same,growth inhibition,[15]; at 100.0 µM,95% (active)
O=C1C=CC(=Nc2ccccc2)c2ccccc21,growth inhibition,[1]; at 1.2 µM,1%
same,growth inhibition,[1]; at 3.7 µM,5%
same,growth inhibition,[1]; at 11.0 µM,20%
same,growth inhibition,[1]; at 33.0 µM,55%
same,growth inhibition,[1]; at 100.0 µM,77% (active)
same,growth inhibition,[2]; at 1.2 µM,8%
same,growth inhibition,[2]; at 3.7 µM,12%
same,growth inhibition,[2]; at 11.0 µM,21%
same,growth inhibition,[2]; at 33.0 µM,38%
same,growth inhibition,[2]; at 100.0 µM,45%
same,growth inhibition,[3]; at 1.2 µM,3%
same,growth inhibition,[3]; at 3.7 µM,8%
same,growth inhibition,[3]; at 11.0 µM,28%
same,growth inhibition,[3]; at 33.0 µM,53%
same,growth inhibition,[3]; at 100.0 µM,70% (active)
same,growth inhibition,[4]; at 1.2 µM,3%
same,growth inhibition,[4]; at 3.7 µM,15%
same,growth inhibition,[4]; [16],-8%
same,growth inhibition,[4]; at 11.0 µM,65%
same,growth inhibition,[4]; at 33.0 µM,88% (active)
same,growth inhibition,[4]; [17],70% (active)
same,growth inhibition,[4]; at 50.0 µM,37.9%
same,growth inhibition,[4]; at 100.0 µM,85% (active)
same,growth inhibition,[5]; at 1.2 µM,5%
same,growth inhibition,[5]; at 3.7 µM,10%
same,growth inhibition,[5]; [16],22%
same,growth inhibition,[5]; at 11.0 µM,19%
same,growth inhibition,[5]; at 33.0 µM,28%
same,growth inhibition,[5]; [17],43%
same,growth inhibition,[5]; at 50.0 µM,45.3%
same,growth inhibition,[5]; at 100.0 µM,44%
same,growth inhibition,[6]; at 1.2 µM,-1%
same,growth inhibition,[6]; at 3.7 µM,1%
same,growth inhibition,[6]; at 11.0 µM,12%
same,growth inhibition,[6]; at 33.0 µM,38%
same,growth inhibition,[6]; at 100.0 µM,58%
same,growth inhibition,[7]; [16],30%
same,growth inhibition,[7]; [17],60%
same,growth inhibition,[7]; at 50.0 µM,31.6%
same,growth inhibition,[8]; at 1.2 µM,-2%
same,growth inhibition,[8]; at 3.7 µM,-4%
same,growth inhibition,[8]; at 11.0 µM,6%
same,growth inhibition,[8]; at 33.0 µM,43%
same,growth inhibition,[8]; at 100.0 µM,39%
same,growth inhibition,[9]; [16],-17%
same,growth inhibition,[9]; [17],32%
same,growth inhibition,[9]; at 50.0 µM,24.6%
same,growth inhibition,[10]; at 1.2 µM,12%
same,growth inhibition,[10]; at 3.7 µM,37%
same,growth inhibition,[10]; [16],65%
same,growth inhibition,[10]; at 11.0 µM,62%
same,growth inhibition,[10]; at 33.0 µM,84% (active)
same,growth inhibition,[10]; [17],94% (active)
same,growth inhibition,[10]; at 50.0 µM,82.3% (active)
same,growth inhibition,[10]; at 100.0 µM,88% (active)
same,growth inhibition,[11]; at 1.2 µM,8%
same,growth inhibition,[11]; at 3.7 µM,17%
same,growth inhibition,[11]; at 11.0 µM,35%
same,growth inhibition,[11]; at 33.0 µM,54%
same,growth inhibition,[11]; at 100.0 µM,69%
same,growth inhibition,[12]; at 1.2 µM,3%
same,growth inhibition,[12]; at 3.7 µM,5%
same,growth inhibition,[12]; at 11.0 µM,20%
same,growth inhibition,[12]; at 33.0 µM,67%
same,growth inhibition,[12]; at 100.0 µM,82% (active)
same,growth inhibition,[13]; at 1.2 µM,5%
same,growth inhibition,[13]; at 3.7 µM,12%
same,growth inhibition,[13]; at 11.0 µM,29%
same,growth inhibition,[13]; at 33.0 µM,60%
same,growth inhibition,[13]; at 100.0 µM,76% (active)
same,growth inhibition,[14]; [16],27%
same,growth inhibition,[14]; [17],87% (active)
same,growth inhibition,[14]; at 50.0 µM,36.5%
same,growth inhibition,[15]; at 1.2 µM,2%
same,growth inhibition,[15]; at 3.7 µM,6%
same,growth inhibition,[15]; at 11.0 µM,37%
same,growth inhibition,[15]; at 33.0 µM,84% (active)
same,growth inhibition,[15]; at 100.0 µM,80% (active)
